For some of these results: Results with a measured potency or affinity are listed apart.

A short description of test [1]: blockers of polyQ-driven CASP3 activation – cell-based (AID 1583). The following applies: polyglutamine-induced caspase-3 activation, cell assay; stronger effect = higher value;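 tested at 10 µM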.
The nature of test [2]: yeast 75Q aggregation reduction – 75Q-TubU reporter (AID 1593). The following applies: Yeast 75Q polyglutamine aggregation reporter.
Test [3] in a line: restoration of touch response, mutant HTT neurons – whole organism, C. elegans mechanosensory neurons, N-terminal huntingtin (AID 1599). The following applies: C. elegans polyQ-huntingtin mechanosensory neurons, stronger effect = higher value.
Test [4] in a line: blockers of cytochrome c efflux from mitochondria – biochemical, purified mitochondria (AID 1603).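 Also: mouse liver mitochondria challenged with calcium chloride; signal normalized to the plate average as 100%.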 The following applies: stronger effect = lower value.
Test [5] can be described thus: polyglutamine aggregate formation blockers (AID 1604). The following applies: polyglutamine-induced protein aggregation inhibition assay; stronger effect = higher value; tested at 2.5 µM.
Test [6] in a line: glutamate transport activators, MN-1 cells, MN-1 cell line (AID 1612).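 Also: tested at 1 µM final; 0% = mean of DMSO vehicle wells on each plate; positive means more glutamate uptake than control and negative means less.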 The following applies: MN-1 motor neuron cells, stronger effect = higher value.
Test [7] in a line: 75Q-TubH aggregate inhibition, S. cerevisiae, yeast (AID 1616). The following applies: S. cerevisiae 75Q-TubH polyglutamine aggregation suppression; stronger effect = higher value.

As a reminder, the inhibition is the change of the read-out against control, counted positive when it falls. In the case of `N.N.O=C(O)C1(C(=O)O)CCC1.[Pt]`, in test [1], the inhibition was -4.65%. The molecule further came in with a score in test [2] of 1.14. Besides, in test [3], the rescue above control worked out at 12.6. Moreover, the cytochrome c release ratio in test [4] amounted to 0.66. In addition, the inhibition of aggregation in test [5] was found to be 37.7%. Further, the glutamate uptake change in test [6] is -9.42%. In test [7], this molecule had an aggregation suppression score of 1.13.

Values taken from PubChem BioAssay.
